Measured values published in PubChem BioAssay.

Test: MRP1 drug-resistance reversers in H69AR cells – cell-based, doxorubicin co-treatment, pilot screen (AID 601)
Details: H69AR cells + 2 uM doxorubicin, CellTiter-Glo, 72 h; measured here: viability with 2 uM doxorubicin; at 10 µM; stronger effect = lower value

Row | Structure (SMILES) | viability
1 | CCOc1ccc(N(CC(=O)Nc2ccc(C)c(C)c2)S(=O)(=O)c2c(C)noc2C)cc1 | 68.2%
2 | CCCn1c(OC)nc2c1c(=O)n(C)c(=O)n2C | 94.1%
3 | COc1cc2[nH]c(=O)n(CCCCCC(=O)N3CCN(c4ccccn4)CC3)c(=O)c2cc1OC | 92.1%
4 | CCOc1ccc(N(CC(=O)NC2CCCCC2)S(=O)(=O)c2c(C)noc2C)cc1 | 85.6%
5 | O=C(c1ccco1)N1CCN(C(=O)c2sccc2-c2ccccc2)CC1 | 89.8%
6 | CCSC1=C(C#N)C(c2ccccc2OC)CC(=O)N1 (stereo not drawn) | 92.8%
7 | CCOC(=O)Cn1nc(-c2ccc(Cl)cc2)cc1N | 83.1%
8 | CC(C(=O)N1CC2(C)CC1CC(C)(C)C2)N1C(=O)c2ccccc2C1=O (stereo not drawn) | 81.3%
9 | COc1cccc(N(C(C)=O)c2nc(C)cc(C)c2C#N)c1 | 95.3%
10 | COc1cccc(NC(=O)c2ccco2)c1 | 87.2%
11 | Cc1ccc(Cn2c(CN3CCOCC3)nc3c2c(=O)n(C)c(=O)n3C)cc1 | 99.6%
12 | CCOc1ccc(NC(=O)CSc2nccn2C)cc1 | 93%
13 | Cc1nc2ccc(Br)cn2c1NC(C)(C)C | 86.3%
14 | COc1ccccc1C(=O)NCCc1nc2ccccc2n1C | 95%
15 | Cn1ccnc1SCC(=O)Nc1ccc2ccccc2c1 | 86.9%
16 | c1nc(NCC2(N3CCOCC3)CCCCC2)c2ccsc2n1 | 99.2%
17 | Cc1noc(C(=O)Nc2ccc3c(c2)OCO3)c1Cl | 97.2%
18 | Cc1ccc(S(=O)(=O)N2CCOCC2)cc1C(=O)Nc1nc(-c2cccnc2)cs1 | 94.3%
19 | Cc1cccc(C)c1OCc1nnc(SCC(=O)Nc2ccccc2F)o1 | 90.2%
20 | CCN(CC)CCCN1C(=O)C(O)=C(C(=O)c2ccco2)C1c1ccc(C)o1 (stereo not drawn) | 86%

Row | Structure (SMILES) | viability
21 | Cc1ccc(S(=O)(=O)C(C#N)c2nc3ccccc3nc2N2CCCCC2)cc1 (stereo not drawn) | 94.7%
22 | C(/CCc1ccccc1)=N\n1cnnc1 | 89.1%
23 | CCOCCCNC(=O)C(c1ccccc1)N(Cc1ccc2c(c1)OCO2)C(=O)CNC(C)=O (stereo not drawn) | 102%
24 | COc1ccccc1N1CCN(c2cc(=O)n(Cc3ccc(F)cc3)c(=O)[nH]2)CC1 | 50.1%
25 | CNC(=O)C1C2C=CC3(O2)C1C(=O)N(C1CC1)C3C(=O)NCc1ccc(OC)cc1 (stereo not drawn) | 92%
26 | CCCSc1nc2c(cnn2-c2ccc(C)cc2)c(=O)[nH]1 | 22.6%
27 | Nn1c(Cc2ccccc2F)nnc1SCC(=O)N1CC(=O)Nc2ccccc21 | 86.1%
28 | CCc1ccc(N2CC(C(=O)OCC(=O)NC3CCS(=O)(=O)C3)CC2=O)cc1 (stereo not drawn) | 99.5%
29 | Cc1ccccc1Cn1ccc(NC(=O)c2onc(C)c2Cl)n1 | 83.6%
30 | O=C(CSc1ccc2nnc(-c3ccccc3)n2n1)N1CCN(c2ccccc2)CC1 | 93.4%
31 | CC(C)C(NC(=O)c1ccc(S(=O)(=O)N2CCOCC2)cc1)c1nc2ccccc2[nH]1 (stereo not drawn) | 85.2%
32 | Cc1ccc(SCC(=O)NCCN2C(=O)CSC2=O)c(C)c1 | 89.5%
33 | N#Cc1c2n(c(=O)[nH]c1=O)CCCCC2 | 99.7%
34 | CCN(C1CCCCC1)S(=O)(=O)c1ccc(S(=O)(=O)N2CCN(CCC#N)CC2)cc1 | 98.3%
35 | COc1cccc2c(=O)c3c(cnn3C)n(C)c12 | 92.8%
36 | Cc1nnc(N2C(=O)C(O)=C(C(=O)c3ccco3)C2c2ccc(F)cc2)s1 (stereo not drawn) | 90.9%
37 | CC1(C)CC(=O)C(C=NCC2CCNCC2)=C(O)C1 | 98.5%
38 | CCOC(=O)C(C)Sc1nnc(Cc2cc(=O)[nH]c(=O)[nH]2)n1-c1ccc(Cl)cc1 (stereo not drawn) | 98.2%
39 | O=C(CS(=O)(=O)Cc1ccccc1)Nc1nc2ccccc2s1 | 95.9%

Same assay, conditions: H69AR cells, CellTiter-Glo, 72 h; compound alone cytotoxicity; at 10 µM

Row | Structure (SMILES) | viability
40 | CCOc1ccc(N(CC(=O)Nc2ccc(C)c(C)c2)S(=O)(=O)c2c(C)noc2C)cc1 | 53.8%
41 | CCCn1c(OC)nc2c1c(=O)n(C)c(=O)n2C | 94.4%
42 | COc1cc2[nH]c(=O)n(CCCCCC(=O)N3CCN(c4ccccn4)CC3)c(=O)c2cc1OC | 89.3%
43 | CCOc1ccc(N(CC(=O)NC2CCCCC2)S(=O)(=O)c2c(C)noc2C)cc1 | 74.3%
44 | O=C(c1ccco1)N1CCN(C(=O)c2sccc2-c2ccccc2)CC1 | 83%
45 | CCSC1=C(C#N)C(c2ccccc2OC)CC(=O)N1 (stereo not drawn) | 99.8%
46 | CCOC(=O)Cn1nc(-c2ccc(Cl)cc2)cc1N | 101%
47 | CC(C(=O)N1CC2(C)CC1CC(C)(C)C2)N1C(=O)c2ccccc2C1=O (stereo not drawn) | 98.1%
48 | COc1cccc(N(C(C)=O)c2nc(C)cc(C)c2C#N)c1 | 104%
49 | COc1cccc(NC(=O)c2ccco2)c1 | 94.9%
50 | Cc1ccc(Cn2c(CN3CCOCC3)nc3c2c(=O)n(C)c(=O)n3C)cc1 | 102%
51 | CCOc1ccc(NC(=O)CSc2nccn2C)cc1 | 99.7%
52 | Cc1nc2ccc(Br)cn2c1NC(C)(C)C | 86.8%
53 | COc1ccccc1C(=O)NCCc1nc2ccccc2n1C | 101%
54 | Cn1ccnc1SCC(=O)Nc1ccc2ccccc2c1 | 105%
55 | c1nc(NCC2(N3CCOCC3)CCCCC2)c2ccsc2n1 | 98.6%
56 | Cc1noc(C(=O)Nc2ccc3c(c2)OCO3)c1Cl | 96.9%
57 | Cc1ccc(S(=O)(=O)N2CCOCC2)cc1C(=O)Nc1nc(-c2cccnc2)cs1 | 103%
58 | Cc1cccc(C)c1OCc1nnc(SCC(=O)Nc2ccccc2F)o1 | 83%
59 | CCN(CC)CCCN1C(=O)C(O)=C(C(=O)c2ccco2)C1c1ccc(C)o1 (stereo not drawn) | 85.4%

Row | Structure (SMILES) | viability
60 | Cc1ccc(S(=O)(=O)C(C#N)c2nc3ccccc3nc2N2CCCCC2)cc1 (stereo not drawn) | 92%
61 | C(/CCc1ccccc1)=N\n1cnnc1 | 99%
62 | CCOCCCNC(=O)C(c1ccccc1)N(Cc1ccc2c(c1)OCO2)C(=O)CNC(C)=O (stereo not drawn) | 105%
63 | COc1ccccc1N1CCN(c2cc(=O)n(Cc3ccc(F)cc3)c(=O)[nH]2)CC1 | 12.1%
64 | CNC(=O)C1C2C=CC3(O2)C1C(=O)N(C1CC1)C3C(=O)NCc1ccc(OC)cc1 (stereo not drawn) | 91.5%
65 | CCCSc1nc2c(cnn2-c2ccc(C)cc2)c(=O)[nH]1 | 19.1%
66 | Nn1c(Cc2ccccc2F)nnc1SCC(=O)N1CC(=O)Nc2ccccc21 | 84.1%
67 | CCc1ccc(N2CC(C(=O)OCC(=O)NC3CCS(=O)(=O)C3)CC2=O)cc1 (stereo not drawn) | 103%
68 | Cc1ccccc1Cn1ccc(NC(=O)c2onc(C)c2Cl)n1 | 100%
69 | O=C(CSc1ccc2nnc(-c3ccccc3)n2n1)N1CCN(c2ccccc2)CC1 | 83.8%
70 | CC(C)C(NC(=O)c1ccc(S(=O)(=O)N2CCOCC2)cc1)c1nc2ccccc2[nH]1 (stereo not drawn) | 82.2%
71 | Cc1ccc(SCC(=O)NCCN2C(=O)CSC2=O)c(C)c1 | 87.7%
72 | N#Cc1c2n(c(=O)[nH]c1=O)CCCCC2 | 103%
73 | CCN(C1CCCCC1)S(=O)(=O)c1ccc(S(=O)(=O)N2CCN(CCC#N)CC2)cc1 | 87.8%
74 | COc1cccc2c(=O)c3c(cnn3C)n(C)c12 | 81.9%
75 | Cc1nnc(N2C(=O)C(O)=C(C(=O)c3ccco3)C2c2ccc(F)cc2)s1 (stereo not drawn) | 99.6%
76 | CC1(C)CC(=O)C(C=NCC2CCNCC2)=C(O)C1 | 93.8%
77 | CCOC(=O)C(C)Sc1nnc(Cc2cc(=O)[nH]c(=O)[nH]2)n1-c1ccc(Cl)cc1 (stereo not drawn) | 103%
78 | O=C(CS(=O)(=O)Cc1ccccc1)Nc1nc2ccccc2s1 | 92.1%
